Compounds with a hit are over-represented: about 21% of the library has one in this group of screens.
NS1 inh – influenza NS1 inhibition. Potency, µM (top dose mostly 46.1 µM), without a hit: top-dose activity, positive = more growth. actives 0.4% (n = 270,000); calls by dose curve; further: potency means the concentration at half of the fitted maximal effect; actives are rising curves; nearly all actives have a fitted effect of over 50% in size
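Recovery from NS1-induced slow growth read by OD600 in budding yeast switched to galactose assay medium (pH 6.0, -URA) at 1:100 dilution. Compound 23 nl per well; the matching strain lacking NS1 serves as control.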
Sm TGR inh – blocks Schistosoma mansoni thioredoxin glutathione reductase. purified TGR, DTNB reduction, TNB absorbance 405 nm. Potency, µM (highest dose often 114 µM), for inactives: top-dose activity change, negative = inhibition, most hits filed as inhibitors. actives 3% (n = 360,000). Q962Y6; further: potency means the concentration at half of the fitted maximal effect; on the % scale 0 is the no-effect control and ±100 the full control effect; nearly all actives have a fitted effect of over 60% in size
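Kinetic colorimetric format: TGR-catalysed, NADPH-driven DTNB reduction monitored via TNB absorbance. Enzyme dispensed at 20 nM; compound exposure 15 min at room temperature before reaction start.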
Pf growth 96h – P. falciparum growth inhibition at 96 hour, primary screen for plastid delayed-death inhibitors; Potency, µM (doses to about 28.7 µM), without a hit: top-dose activity change, negative = inhibition, hits mostly inhibitors; actives 6.9% (n = 320,000); P. falciparum luciferase reporter growth, 96 h; further: potency means the concentration at half of the fitted maximal effect; on the % scale 0 is the no-effect control and ±100 the full control effect
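Cell-based qHTS: luciferase-tagged P. falciparum in erythrocytes (2% hematocrit, 0.05% parasitemia final) incubated with compounds for 96 hours, 37 C, 5% CO2; luciferase detection reagent then added and luminescence measured.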
Shiga toxin inh – blocks Shiga toxin action in Vero cells. actives 9.2% (n = 290,000). inhibition, % at 38.7 µM. AID 2315. Vero cells, Shiga toxin protein synthesis inhibition reporter; in the data active means inhibition mostly above about 28%, no sharp cut-off; inactive means mostly below about 43%; further: 0% is about no effect
Pf growth 48h – P. falciparum growth inhibition at 48 hours (one generation). actives 5.9% (n = 310,000). P. falciparum luciferase growth in erythrocytes, 48 h. Potency, µM (titrated, usually from 28.7 µM), for inactives: at the top dose activity change, negative = inhibition, most hits filed as inhibitors; further: potency means the concentration at half of the fitted maximal effect; on the % scale 0 is the no-effect control and ±100 the full control effect
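Compounds are pin-transferred into medium, infected erythrocytes (2% hematocrit, 0.1% parasitemia final) are added, and plates sit one parasite generation at 37 C in 5% CO2. Detection reagent is then added and luminescence measured.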
Cycloheximide cs – counter-screen for Shiga toxin inhibitors: cycloheximide protein synthesis inhibition; cell reporter, cycloheximide protein synthesis inhibition counterscreen; max response, %; actives 12% (n = 300,000); AID 2314; in the data active means max response mostly above about 13%, no sharp cut-off; inactive means mostly below about 14%; further: read at 38.3 µM for the half of the compounds with a filed dose; 0% is about no effect
* marks the source's active call; other numbers are inactive results; [ ] = remark or other dose. Unless noted, the call rests on the fitted dose curve; in most records, active means well fitted curve in the direction sought with a large enough effect; inconclusive means small, poorly fitted or top-dose-only effect, or another doubt; inactive means no such curve, though single readings can be large; an effect the other way counts as inactive or inconclusive.

`CC1CC(CC(=O)Nc2nc(-c3ccccc3)cs2)C(=O)O1` (stereo not given) gave Sm TGR inh 10.3%, Pf growth 96h 15.6%[5.75 µM], Shiga toxin inh 12.9, Pf growth 48h -22.8%[5.75 µM] and Cycloheximide cs 2.5.
Screening COc1ccc(C(=O)NN/C(=N/S(=O)(=O)c2ccc(C)cc2)c2ccccc2)cc1 returned NS1 inh -32.4%, Sm TGR inh 1.9%, Pf growth 96h 24.5%, Shiga toxin inh 58.8*, Pf growth 48h 14.2% and Cycloheximide cs 51.5*.
For CC(C)[C@H](NC(=O)c1ccccc1)C(=O)OCC(=O)c1ccc(S(=O)(=O)N2CCCCC2)cc1 the results were Sm TGR inh 3.6%, Pf growth 96h 1.8% and Pf growth 48h inconclusive.
Cc1cc(C)n2nc(N)c(N=Nc3ccccc3)c2n1 was read as NS1 inh -5.9%, Sm TGR inh 19.2%, Pf growth 96h -20.7%, Shiga toxin inh 57.9, Pf growth 48h -0.5% and Cycloheximide cs 25.2.
Screening CC(C)OC(=O)c1cc2c(=O)[nH]c(C(Cl)(Cl)Cl)nc2o1 returned Sm TGR inh 28.2µM*, Pf growth 96h -77.5%, Shiga toxin inh 28.0, Pf growth 48h inconclusive and Cycloheximide cs 30.0.
`O=C(CSc1nnc(-c2ccccn2)o1)Nc1ccccc1Cl` gave NS1 inh 11.3%, Sm TGR inh -9.7%, Pf growth 96h -5.0%, Shiga toxin inh 70.8*, Pf growth 48h 106.0% and Cycloheximide cs 32.9*.
`COc1cc2c(cc1OC)-c1cc(Nc3cccc(F)c3)nc(=O)n1CC2` gave NS1 inh 1.7%, Sm TGR inh -5.0%, Pf growth 96h 4.15µM*, Shiga toxin inh 2.6, Pf growth 48h inconclusive and Cycloheximide cs -3.4.
For Cc1ccc2cc(C#N)c(SCC(=O)N3CCCc4ccccc43)nc2c1C the results were NS1 inh 15.6%, Sm TGR inh 3.5%, Pf growth 96h inconclusive, Shiga toxin inh -6.2, Pf growth 48h inconclusive and Cycloheximide cs -1.6.
CCCNC(=O)c1cc(-c2ccc(OC)cc2)n(CCCOC)c1C was read as NS1 inh -24.2%, Sm TGR inh 3.1%, Pf growth 96h 39.0%, Shiga toxin inh -13.0, Pf growth 48h 2.08µM* and Cycloheximide cs -0.6.
For CC(Cc1ccccc1)NC(N)=O (stereo not given) the results were NS1 inh 10.0%, Sm TGR inh 1.4%, Pf growth 96h 66.3%, Shiga toxin inh -7.0, Pf growth 48h 36.9% and Cycloheximide cs 2.4.
O=C(O)[C@H](C1NCCS1)N1C(=O)c2ccccc2C1=O (stereo not given in full) was read as NS1 inh -4.1%.
CN(C)C(CNC(=O)c1ccc(NC(=O)c2cccs2)cc1)c1ccccc1 (stereo not given) was read as NS1 inh 4.7%, Sm TGR inh -0.4%, Pf growth 96h inconclusive, Shiga toxin inh 5.2, Pf growth 48h inconclusive and Cycloheximide cs -4.1.
Screening CC(=O)Nc1ccc(S(=O)(=O)N2CCOCC2)cc1 returned NS1 inh 4.7%, Sm TGR inh -0.5%, Pf growth 96h 2.94µM*, Shiga toxin inh -3.1, Pf growth 48h 0.4% and Cycloheximide cs -3.0.
Screening COc1ccc(C(=O)CN2C(=O)C(C)(C)Oc3ccc(C(=O)N4CCCCCC4)cc32)cc1 returned NS1 inh -1.1%, Sm TGR inh 16.9%[11.4 µM], Pf growth 96h 9.28µM*, Shiga toxin inh -6.0 and Cycloheximide cs -0.4.
Screening Cc1nn2c(=O)cc(COC(=O)Cc3ccccc3)nc2s1 returned Sm TGR inh 3.6%.
Screening OC(CCc1ccncc1)COc1ccccc1 (stereo not given) returned Sm TGR inh -22.2%, Pf growth 96h 76.9% and Pf growth 48h inconclusive.
Screening Cc1ccccc1OCC(=O)N/N=C/c1cccn1C returned NS1 inh -5.0%, Sm TGR inh -4.2%, Pf growth 96h 0.8%, Shiga toxin inh -3.6, Pf growth 48h inconclusive and Cycloheximide cs -2.6.
For COc1ccc(OCC(O)CN2CCN(c3ccc(Cl)cc3)CC2)cc1 (stereo not given) the results were NS1 inh -5.3%, Sm TGR inh 6.7%, Pf growth 96h 4.7%, Shiga toxin inh -13.8, Pf growth 48h -15.0% and Cycloheximide cs 1.0.
Screening Cc1cn(C2CC3OCC(NC(=O)C(NC(=O)OC(C)(C)C)C(C)OCc4ccccc4)C3O2)c(=O)[nH]c1=O (stereo not given) returned Shiga toxin inh -3.3 and Cycloheximide cs -1.8.
Screening CC(NC(=O)c1ccco1)C(c1cccs1)N1CCN(c2ccc(F)cc2)CC1 (stereo not given) returned NS1 inh -41.1%, Sm TGR inh 1.7%, Shiga toxin inh -2.6, Pf growth 48h 7.38µM* and Cycloheximide cs 0.6.
For COc1ccc(CNC(=O)CCCN2C(=O)CCn3nc(-c4cn(C)c5ccccc45)cc32)cc1 the results were Sm TGR inh -6.2%.
Screening CCC1CCCCN1Cc1cc(OC)c(O)c([N+](=O)[O-])c1 (stereo not given) returned NS1 inh 17.1%, Sm TGR inh 13.1%, Pf growth 96h 52.9%, Shiga toxin inh -8.2, Pf growth 48h 8.6% and Cycloheximide cs -3.3.
For O=C(Cn1nc(Cc2cccnc2)c2ccccc2c1=O)Nc1ccccc1F the results were NS1 inh 27.0%, Sm TGR inh 10.5%, Pf growth 96h -11.5%, Shiga toxin inh -6.6, Pf growth 48h -17.8% and Cycloheximide cs -1.4.
For CCOC(=O)C1CCCN(C(=O)c2ccc3[nH]c4c(c3c2)CC(C)CC4)C1 (stereo not given) the results were Sm TGR inh -13.6%, Pf growth 96h inconclusive and Pf growth 48h 9.28µM*.
O=C(O)CNC(=O)c1ccc(OC(F)F)cc1 was read as NS1 inh 5.0%, Sm TGR inh 0.0%, Pf growth 96h -20.9%, Shiga toxin inh -3.3, Pf growth 48h inconclusive and Cycloheximide cs -3.4.
`CCCS(=O)(=O)c1nc(S(=O)(=O)c2ccc(Cl)cc2)c(N2CCC(O)CC2)s1` gave NS1 inh 1.5%, Sm TGR inh -14.2%, Pf growth 96h inconclusive, Shiga toxin inh -2.8, Pf growth 48h -11.7% and Cycloheximide cs -1.6.
Screening CCOC(=O)N1CCN(C(=O)c2cn(CC(C)C)c(=O)c3c2c2ccccc2n3C)CC1 returned NS1 inh -3.7%, Sm TGR inh 7.8%, Pf growth 96h 34.2%, Shiga toxin inh 39.2, Pf growth 48h 10.4µM* and Cycloheximide cs -7.3.
CC(=O)c1ccc(NC(=O)c2noc(C(C)C)c2[N+](=O)[O-])cc1 was read as Sm TGR inh -32.8%, Pf growth 96h 10.0%, Shiga toxin inh 37.5, Pf growth 48h -31.2% and Cycloheximide cs 40.6*.
O=C(Nc1ccc(N2CCN(C(=O)c3ccco3)CC2)cc1)c1cc(Br)ccc1Cl was read as Sm TGR inh 0.3%, Pf growth 96h 10.4µM* and Pf growth 48h 13.1µM*.
Screening c1ccc(-n2nnnc2SCc2cn3cccnc3n2)cc1 returned NS1 inh 6.7%, Sm TGR inh -5.7%, Pf growth 96h inconclusive, Shiga toxin inh -3.9, Pf growth 48h -10.2% and Cycloheximide cs 2.5.
